Screening data (PubChem BioAssay)
Sampled rows, rich in hits. Any-hit rate of the full collection: about 2.8%.
HepG2 viability – kills HepG2 cells in TGF-b inhibitor counter-screen. Potency, µM (top dose mostly 46.1 µM), for the others: at the highest dose activity change, negative = cytotoxicity, actives largely listed as cytotoxic. HepG2 CAGA-GFP viability, ATP luminescence, 18 h. hit rate 0.76% among 410,000
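CellTiter-Glo luminescence gave cytotoxicity after 18 hours at 37 degrees C. The cells were HepG2 CAGA-GFP in 1% FBS DMEM, stimulated with 500 pg/mL TGF-beta after compound addition. %Activity was normalised to no-cell wells (complete cell-killing) and DMSO (no toxicity), and curves were fitted and classified.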
ATXN2 expr inh – ATXN2 expression inhibition; HEK-293 ATXN2-luciferase reporter, luminescence, 24 h; hit rate 0.72% among 360,000; Potency, µM (doses to about 57 µM), inactives show at the top dose activity change, negative = inhibition, most hits filed as inhibitors; also: % is scaled to controls: 0 for no effect and ±100 for the full control effect; nearly all actives have a fitted effect of over 55% in size
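qHTS (up to 57 uM final) was run with 24 h compound exposure of reporter cells at 37 °C. Each well was multiplexed: SteadyGlo luminescence measured ATXN2-luciferase expression after a fluorogenic Gly-Phe-AFC viability readout (25 uM final).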
ATXN viability – viability counter-screen for ATXN expression inhibitors. Potency, µM (titrated, usually from 56.7 µM), usual class: cytotoxic. hit rate 0.49% among 400,000. S2 cells (HEK-293 line with an ATXN2-luciferase reporter) viability, CellTiter-Fluor protease fluorescence, 24 h; also: nearly all actives have a fitted effect of over 40% in size
HttQ103 aggreg – reduces HttQ103-GFP aggregates in PC12 cells. PC12 HttQ103-GFP aggregates, Acumen cytometry, 40 h. AID 1688. Potency, µM (series often up to 46.1 µM), inactives show at the highest dose activity change, negative = inhibition, actives largely listed as inhibitors. hit rate 1.1% among 220,000; also: % is scaled to controls: 0 for no effect and ±100 for the full control effect; nearly all actives have a fitted effect of over 60% in size
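Aggregates are detected as GFP objects 1–25 µm with signal 6 STDEV over background in lysates of induced PC12 cells. These carry Huntingtin exon 1 with 103 glutamines fused to GFP under an ecdysone promoter; compounds titrated.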
HTT ATP protect – protects HTT-Q103 PC12 cells, measured by ATP; PC12 HTT-Q103 induced, cytoprotection, ATP luminescence, 40 h; Potency, µM (titrated, usually from 56.4 µM), inactives show cytoprotection (ATP increase), most hits filed as activators; hit rate 0.14% among 230,000; also: % of control where 0% means no effect; nearly all actives have a fitted effect of over 45% in size
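Compounds added alongside 100 nM tebufenozide, which induces toxic Q103 huntingtin exon 1-GFP in stable PC12 cells; surviving cells quantified by luminescent ATP measurement. Medium: phenol red-free DMEM, 5% equine and 5% calf serum.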
TGFb inhibitor – inhibitors of TGF-b signaling. hit rate 1.2% among 410,000. HepG2 CAGA-GFP TGF-b/SMAD3 reporter, GFP fluorescence, 18 h; TGF-beta stimulated, 500 pg/mL final. Potency, µM (top dose mostly 46.1 µM), for inactives: at the top dose activity, negative = inhibition, actives largely listed as inhibitors; also: % is scaled to controls: 0 for no effect and ±100 for the full control effect; nearly all actives have a fitted effect of over 65% in size
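Inhibition of TGF-beta-driven CAGA-GFP reporter expression in HEPG2 cells is measured by cellular GFP fluorescence after 18 h stimulation with 500 pg/mL recombinant TGF-beta in 1% FBS medium at 37 degrees C.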
* hit, by the source's call; i = inactive; ? = inconclusive; nt = no result given; ! = repeats disagree; [ ] = dose if it differs, or a comment. Calls follow the shape of the dose curve; as a rule, active = well fitted curve in the direction sought with a large enough effect; inconclusive = small, poorly fitted or top-dose-only effect, or another doubt; inactive = no such curve, though single readings can be large; an effect the other way counts as inactive or inconclusive. Potency is read from the fitted curve at half-maximal effect.

SMILES	HepG2 viability	ATXN2 expr inh	ATXN viability	HttQ103 aggreg	HTT ATP protect	TGFb inhibitor
Clc1ccc(OCCSCc2nc3ccccc3[nH]2)cc1	-10.8%	?	i	7.08µM*	14.3%[10 µM]	2.9%
CCN(CC(=O)Nc1ccc(NC(C)=O)cc1)c1ccc(C(F)(F)F)cn1	3.55µM*	4.7%	i	10.4%	11.6%[0.074 µM]	3.4%
CC(C)(C)NC(=O)C(c1ccc(-c2ccccc2)cc1)N(C[C@H]1CC[C@@H]([C@@H]2CC[C@H](CO)O2)O1)C(=O)c1ccc2ccccc2c1 (stereo partly drawn)	-88.7%	?	20µM*	nt	nt	?
COc1ccc(/C=C/C2=CC(C)(C)NC(=S)N2)cc1OC	-16.9%	-23.4%	i	10.6%	25.1%	-19.7%
c1ccc2c(CCNc3ccc(Nc4ccncc4)cc3)c[nH]c2c1	nt	15.3µM*	nt	nt	nt	nt
CC(=O)Nc1ccc(SC[C@H](Cc2ccccc2)N2CC[C@@H](N)CCC2=O)cc1	-10.7%	nt	nt	nt	nt	15.6%
C=C1C(=O)[C@@]23[C@H](O)C[C@@H]4C(C)(C)CC[C@H](O)[C@@]4(C)[C@@H]2CC[C@@H]1[C@H]3O	8.91µM*	?	7.94µM*	2.82µM*	nt	0.891µM*
COc1cc2ncnc(NCc3ccc(C)o3)c2cc1OC	-8.8%	-31.4%	i	16.8%[9.22 µM]	-78.8%	-4.7%
Cc1ccc(Oc2ccc(C(=O)NCc3ccncc3)cc2)cc1	3.2%	?	i	11.2µM*	-95.7%	-15.2%
O=C(Nc1ccccc1F)C(Cc1ccccc1)n1cccc1 (stereo not drawn)	-22.4%	nt	nt	nt	nt	-11.3%
Cc1c(Cl)cccc1NC(=S)NNc1ncc(C(F)(F)F)cc1Cl	-12.8%	?	?	12.6µM*	-63.9%	?
O=C(CCN1CCCC1Cc1ccccc1)c1ccc2c(c1)OCCO2 (stereo not drawn)	-113.0%	?	nt	-18.0%	-6.2%	11.2µM*
O=S(=O)(c1cccc(C(F)(F)F)c1)N1CCN(c2nc(-c3cccs3)nc3cc(Cl)ccc23)CC1	-48.2%	nt	nt	nt	nt	-6.4%
Cc1ccc2nc(SCC(=O)N3CCOCC3)[nH]c2c1	4.8%	4.6%	i	2.9%	-18.2%	?
O=C(CCc1nc2ccccc2s1)N1CCOc2ccc(CN3CCc4sccc4C3)cc2C1	nt	nt	i	nt	nt	nt
O=C(C[n+]1ccccc1Br)c1ccc(Cl)cc1	7.9%	nt	nt	nt	nt	27.8%
Cn1cc(-c2ccccc2C(N)=O)c(=O)c2cc(Cl)ccc21	5.6%	-8.7%	i	9.0%	11.0%[10 µM]	24.5%
COc1cc(/C=N/N=C(N)N)ccc1OCc1ccc(Cl)cc1	10µM*	?	i	-6.0%[9.22 µM]	-36.9%	?
Cc1cccc(C)c1-c1ccc(CN2C(CC(C)C)C(=O)N(Cc3cn(CC4CCCCC4)nn3)CCS2(=O)=O)cc1 (stereo not drawn)	11.2µM*	?	35.5µM*	nt	nt	?
O=C(NNC(=O)c1ccccc1-c1ccccc1C(=O)O)c1ccccc1	-0.2%	8.0%	i	-4.0%[9.22 µM]	14.5%[10 µM]	19.4%
Cc1cc(C(=O)N/N=C/c2ccc([N+](=O)[O-])o2)c(C)o1	11.2µM*	nt	?	-3.8%[9.22 µM]	3.0%[10 µM]	17.8µM*
Cc1cc(N2CCN(C(=O)Nc3ccc(F)cc3F)CC2)c2ccccc2n1	-20.0%	-34.6%	i	nt	nt	0.9%
Cc1ccc(OCCNS(=O)(=O)c2ccc(N3CCCC3=O)cc2)cc1C	-1.3%	-27.3%	i	?	-16.0%	?
O=[N+]([O-])c1cccnc1S(=O)(=O)c1ccccc1	3.55µM*	-30.7%	?	nt	nt	11.2µM*
COc1cc(C2CC(=O)c3c([nH]c(C(=O)OC4CCCC4)c3C)C2)cc(OC)c1OC (stereo not drawn)	-20.4%	-20.8%	31.6µM*	nt	nt	?
SMILES	HepG2 viability	ATXN2 expr inh	ATXN viability	HttQ103 aggreg	HTT ATP protect	TGFb inhibitor
O=C(CCl)Nc1cccc(S(=O)(=O)NC2=NCCCCC2)c1	11.2µM*	nt	nt	nt	nt	?
Oc1ccc(C2=Cc3ccc(O)cc3OC2)cc1	nt	101.6%	nt	nt	nt	nt
Cc1cccc(-c2nc(Nc3ccc(N4CCOCC4)cc3)c3ccccc3n2)c1	0.3%	3.2%	?	-8.9%	7.0%[10 µM]	0.0%
O=[N+]([O-])c1cc(S(=O)(=O)Oc2ccccc2)ccc1Cl	8.91µM*	11.2%	i	nt	nt	?
Cc1ncc2c(c1CNC(=O)c1ccccc1F)CCN(C(=O)c1csc(-c3cccs3)n1)C2	nt	nt	i	nt	nt	nt
CCCCCCCCCCCCCCCC[N+](C)(C)CC	-110.2%	14.1µM*	17.8µM*	14.1µM*	-98.0%	?
Cc1cc(C(=O)CSc2nc3ccc(Cl)cc3[nH]2)c(C)n1CC1CCCO1 (stereo not drawn)	-22.1%	-32.9%	i	3.16µM*	-130.0%	?
CCCCCCCCCCCCCC[N+](C)(C)C	nt	22.4µM*	?	15.8µM*	-107.1%	nt
COC(=O)c1ccc2nc(Nc3nc4ccc(F)cc4s3)sc2c1	-34.8%	?	i	?	-12.5%[10 µM]	17.8µM*
Cc1cc(OCCNCCO)cc(C)c1Cl	-26.3%	-18.2%	i	-3.4%	1.4%	15.8%
Cn1nnnc1SCCCNCc1cccc(OCc2ccccc2Cl)c1	-81.0%	?	?	nt	nt	10µM*
CC1(C)[C@H]2CC[C@]3(C)[C@@H](C(=O)C=C4[C@@H]5C[C@@](C)(C(=O)O)CC[C@]5(C)CC[C@]43C)[C@@]2(C)CC[C@@H]1O	nt	-0.1%	nt	nt	nt	nt
OC[C@@H]1CN(Cc2ccccc2)C[C@H](n2cnc3c(NC4CC4)ncnc32)O1	-0.3%	5.8%	i	nt	nt	5.3%
C=C1C(=O)O[C@@H]2[C@H]3O[C@]3(C)CC/C=C(\C)CC[C@@H]12	12.6µM*	13.6%	i	nt	-166.3%	12.6µM*
CC1CCCCN1CCNC(=O)c1ccc2c(=O)n(Cc3ccc(Cl)cc3)c(=S)[nH]c2c1 (stereo not drawn)	12.6µM*	?	i	nt	nt	?
